Assay outcomes from PubChem.
mHTT CaM bind: mutant huntingtin-calmodulin interaction inhibitors – biochemical, AlphaScreen, primary screen; AlphaScreen His-mHTT/GST-CaM binding, luminescence; inhibition, % at 15 µM; actives 3.6% (n = 190,000)
Pf apPOL inh: Pf-apPOL inhibitors, biochemical, fluorescence; Plasmodium falciparum apicoplast DNA polymerase (apPOL); Recombinant Pf-apPOL, molecular beacon fluorescence, 1.5 h; inhibition, % at 10 µM; actives 0.25% (n = 210,000); AID 1794808, 2022
Numbers stand for hits; n = inactive; x = no result given; + = active, no number; ! = repeats disagree. In the library only some 3.6% were active in any assay of this set; here they are far more common. Cut-off read from the data, not from the text of the source: active = inhibition above about 50%; inactive = the rest.

SMILES | mHTT CaM bind | Pf apPOL inh
O=c1c2ccccc2c(-c2ccccc2)nn1-c1cc(N2CCN(CCO)CC2)ccc1[N+](=O)[O-] | n | n
Cc1ccc(NC(=O)N2CCC(n3cnc4c(C)cccc4c3=O)CC2)cc1C | n | n
O=C(O)CC1c2ccccc2Oc2ccccc21 | n | n
COc1ccc(/C=C2\C=C(c3ccccc3)N(c3cccnc3)C2=O)cc1Br | 53.0 | n
O=C(C1CCN(Cc2ccccc2O)CC1)N(CCc1ccccc1)Cc1ccccc1 | n | n
CC1C=C[C@@H]2[C@H](C1)C(=O)N(Cc1ccccc1)[C@H]2c1ccccc1Br (stereo partly drawn) | n | n
Cn1nc(C(=O)NCc2ccc(Cl)cc2)c2c1CCN(C(=O)C1CCCCC1)C2 | 93.1 | n
N#Cc1c(N)nc(SCC(=O)c2ccc([N+](=O)[O-])cc2)c(C#N)c1-c1ccccc1 | n | n
O=C(c1ccccc1)N1CCC(CCNS(=O)(=O)c2ccc(F)cc2F)CC1 | 50 | n
CCOc1cc(N2CCOCC2)c(OCC)cc1N | 53 | n
Cc1ccc(C)c(Cc2c(C)nc(C)nc2N2CCN(C(=O)C3CCOC3)CC2)c1 (stereo not drawn) | n | n
Cc1ccc(Oc2ccc(N3C(=O)c4cccc(N)c4C3=O)cc2)cc1C | n | n
OC(COCC1CC2CCC1C2)CN1CCN(C(c2ccccc2)c2ccccc2)CC1 (stereo not drawn) | 62 | n
Cc1sc2ncnc(SCC(=O)Nc3ccccc3F)c2c1C | n | n
Cc1ccc(C2Nc3ccc4ncccc4c3C3=C2C(=O)CCC3)cc1 (stereo not drawn) | n | n
CN1CCC(NC(=O)c2ccc3c(c2)N(C(=O)c2ccc(F)cc2)CC3)CC1 | n | n
Cc1scc2nc(C(=O)NCc3cccc(F)c3)nc(N3CCCC3)c12 | 64.8 | n
Cc1c(Cl)c([N+](=O)[O-])nn1CCCC(=O)N(Cc1ccccc1)Cc1ccccc1 | 84 | n
Cc1oc(C2CCN(S(=O)(=O)CCc3ccccc3)CC2)nc1C(=O)N1CCCC1 | n | n
CCNC(=O)C1Cc2ccc(OC)cc2N2CCN(Cc3ccc(F)cc3)CC12 (stereo not drawn) | n | n
CCN1CCC2(CC1)N=C(c1ccc(C)cc1C)CC(c1cc(Cl)ccc1O)N2 (stereo not drawn) | 90 | n
CCC(NS(=O)(=O)c1ccc(Cl)c([N+](=O)[O-])c1)C12CC3CC(CC(C3)C1)C2 (stereo not drawn) | 99.0 | n
CC(C)c1ccc(/C=C/C(=O)Nc2nc3ccc(S(C)(=O)=O)cc3s2)cc1 | n | n
Cc1cc(=O)n(CC(=O)Nc2ccccc2)c(N2CCCCC2)n1 | n | n
COc1ccc(N=Cc2cc([N+](=O)[O-])ccc2O)cc1 | n | n
SMILES | mHTT CaM bind | Pf apPOL inh
COc1ccc(Nc2ncc3c(n2)CCN(Cc2cc(Br)cs2)C3)cc1 | 66.4 | n
COCCN=C1Nc2ccccc2NC12CCCN(C(=O)Cc1cccc(C)c1)C2 (stereo not drawn) | 52 | n
O=C1c2cccc(N3CCOCC3)c2C(=O)c2cccc(Cl)c21 | 84 | n
CCOc1ccccc1N1CCN(C(=O)C2CCN(Cc3ccc(OC)cc3OC)CC2)CC1 | n | n
O=C(O)CCC(C(=O)O)N1C(=O)C(=Cc2ccco2)SC1=S (stereo not drawn) | n | n
CC(=O)N1CCc2[nH]c3ccc(C(=O)NCc4ccc(N5CCOCC5)cc4)cc3c2C1 | 55.5 | n
CC1(C(=O)NCc2ccccc2)CCC(=O)N1Cc1cccs1 (stereo not drawn) | n | n
Cc1cccc(Cc2c(C)nc(C)nc2N2CCN(S(C)(=O)=O)CC2)c1 | n | n
COc1ccccc1-c1nnc(NC(=O)C2CC(=O)N(c3ccc(F)cc3)C2)o1 (stereo not drawn) | n | n
CC1=C(C)CC2C(=O)C3=C(C(=O)C2C1)C1c2ccccc2C3c2ccccc21 (stereo not drawn) | 61.0 | n
CCc1ccc(O)c(N=Cc2cccc(I)c2O)c1 | n | n
O=C1c2ccccc2C(=O)c2c(O)ccc(O)c21 | n | n
O=C(NCCc1c[nH]c2ccccc12)Nc1ccc(Cl)cc1 | x | n
Cc1cc(C)cc(C(=O)N2CCCC(C(=O)NCc3ccc(F)cc3)C2)c1 (stereo not drawn) | n | n
COc1ccc(-c2nnc(NC(=O)c3ccc(S(=O)(=O)N4CCCCC4)cc3)o2)cc1 | n | 74
Cc1cccc(N2CCN(C(=O)C3CC4CCC3C4)CC2)c1C (stereo not drawn) | n | n
COc1ccc(C(=O)Oc2cc(C)[nH]c(=O)c2[N+](=O)[O-])c(OC)c1 | 55.8 | n
CCC(C)NC(=O)C1CC(c2ccc(F)c(C)c2)CN(C(=O)c2ccccc2)C1 (stereo not drawn) | 96 | n
Cc1cc(OCC2CN(C(=O)c3ccc(C(F)(F)F)nc3)CCO2)ccc1Cl (stereo not drawn) | n | n
COc1ccccc1NC1=CC(=NS(=O)(=O)c2ccc(Cl)cc2)c2ccccc2C1=O | 94 | n
Cc1cccc(NCC(O)Cn2c(C)c(C)c3ccccc32)c1 (stereo not drawn) | 91 | n
CCCC(=O)N1CCCC1c1nc2cc(-c3ccccc3F)ccc2o1 (stereo not drawn) | n | n
COc1ccc(NC(=O)c2ccc(Cl)cc2[N+](=O)[O-])c(OC)c1 | n | n
CC(=O)N1CCC(n2c(C)nc(C(=O)NCc3cccc(C(F)(F)F)c3)c2C)CC1 | n | n
COc1ccc(C2C(C(=O)Nc3ccc(Cl)cc3)=C(C)Nc3ncnn32)cc1Br (stereo not drawn) | n | n
Brc1ccc2c(c1)[C@@H]1C=CC[C@@H]1[C@H](c1ccncc1)N2 | n | x
